According to PubChem BioAssay AID1159580 (chemical genetic matrix, 2015):
Hit rate of the full screen: of about 5,500 compounds, about 2,000 (36%) were called active. Another 18% or so got no clear call; they are omitted. No stated cut-off is given here; in the data, active means normalized growth mostly below about 0.91 (no sharp cut-off); inconclusive means no clear call, values can overlap the other calls; inactive means mostly above about 0.92. Some of the results follow.

Test: chemical genetic growth profiling, strain panel (AID 1159580);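 further: tested at 20 µM; growth read once vehicle control cultures reached saturation at 30 °C; 1 = growth at the plate median or of vehicle wells; lower values mean less growth of the strain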
Details: growth OD

Measured: normalized growth

COc1ccc2c(c1)C1(C)CCC(=O)CC1CC2 (stereo not drawn)
inactive: S. cerevisiae deletion strains, locus YAL021C, strain ccr4, active compounds read low 1.01 | S. cerevisiae deletion strains, locus YAL026C, strain drs2, active compounds read low 1.04 | S. cerevisiae deletion strains, locus YAL030W, strain snc1, active compounds read low 1 | S. cerevisiae deletion strains, locus YBL061C, strain skt5, active compounds read low 1.01 | S. cerevisiae deletion strains, locus YBR009C, strain hhf1, active compounds read low 1.01 | S. cerevisiae deletion strains, locus YBR021W, strain FUR4, active compounds read low 0.976 | S. cerevisiae deletion strains, locus YBR023C, strain chs3, active compounds read low 1.01 | S. cerevisiae deletion strains, locus YBR171W, strain sec66, active compounds read low 1.01 | S. cerevisiae deletion strains, locus YBR229C, strain ROT2, active compounds read low 0.994 | S. cerevisiae deletion strains, locus YBR231C, strain swc5, active compounds read low 1.04 | S. cerevisiae deletion strains, locus YBR279W, strain paf1, active compounds read low 1 | S. cerevisiae deletion strains, locus YCL011C, strain gbp2, active compounds read low 1.01 | S. cerevisiae deletion strains, locus YCL016C, strain dcc1, active compounds read low 1 | S. cerevisiae deletion strains, locus YCL029C, strain bik1, active compounds read low 0.986 | S. cerevisiae deletion strains, locus YCL061C, strain MRC1, active compounds read low 1.01 | S. cerevisiae deletion strains, locus YCL069W, strain vba3, active compounds read low 1 | S. cerevisiae deletion strains, locus YCR088W, strain abp1, active compounds read low 1.01 | S. cerevisiae deletion strains, locus YDL005C, strain med2, active compounds read low 1.01 | S. cerevisiae deletion strains, locus YDL035C, strain GPR1, active compounds read low 1.01 | S. cerevisiae deletion strains, locus YDL040C, strain nat1, active compounds read low 0.999 | S. cerevisiae deletion strains, locus YDL074C, strain BRE1, active compounds read low 1.02 | S. cerevisiae deletion strains, locus YDL101C, strain DUN1, active compounds read low 0.998 | S. cerevisiae deletion strains, locus YDL134C, strain PPH21, active compounds read low 0.947 | S. cerevisiae deletion strains, locus YDL185W, strain tfp1, active compounds read low 0.989 | S. cerevisiae deletion strains, locus YDL192W, strain arf1, active compounds read low 0.989 | S. cerevisiae deletion strains, locus YDR001C, strain nth1, active compounds read low 1.01 | S. cerevisiae deletion strains, locus YDR069C, strain doa4, active compounds read low 1.02 | S. cerevisiae deletion strains, locus YDR101C, strain arx1, active compounds read low 1 | S. cerevisiae deletion strains, locus YDR137W, strain rgp1, active compounds read low 0.967 | S. cerevisiae deletion strains, locus YDR150W, strain NUM1, active compounds read low 0.991 | S. cerevisiae deletion strains, locus YDR159W, strain sac3, active compounds read low 1.06 | S. cerevisiae deletion strains, locus YDR162C, strain NBP2, active compounds read low 1 | S. cerevisiae deletion strains, locus YDR195W, strain ref2 1.04 | S. cerevisiae deletion strains, locus YDR297W, strain sur2, active compounds read low 1.02 | S. cerevisiae deletion strains, locus YDR318W, strain mcm21, active compounds read low 0.988 | S. cerevisiae deletion strains, locus YDR334W, strain swr1, active compounds read low 1 | S. cerevisiae deletion strains, locus YDR335W, strain msn5, active compounds read low 1.01 | S. cerevisiae deletion strains, locus YDR388W, active compounds read low 0.989 | S. cerevisiae deletion strains, locus YDR392W, strain spt3, active compounds read low 0.996 | S. cerevisiae deletion strains, locus YDR502C, strain sam2, active compounds read low 0.977 | S. cerevisiae deletion strains, locus YEL003W, strain gim4, active compounds read low 1.01 | S. cerevisiae deletion strains, locus YEL037C, strain rad23, active compounds read low 1.02 | S. cerevisiae deletion strains, locus YEL061C, strain CIN8 (second series), active compounds read low 1.01 | S. cerevisiae deletion strains, locus YEL061C, strain CIN8, active compounds read low 0.993 | S. cerevisiae deletion strains, locus YER015W, strain faa2, active compounds read low 1.01 | S. cerevisiae deletion strains, locus YER016W, strain bim1, active compounds read low 1 | S. cerevisiae deletion strains, locus YER110C, active compounds read low 0.979 | S. cerevisiae deletion strains, locus YER111C, strain swi4, active compounds read low 1.01 | S. cerevisiae deletion strains, locus YER155C, strain BEM2 (second series), active compounds read low 1.02 | S. cerevisiae deletion strains, locus YER155C, strain BEM2, active compounds read low 0.988 | S. cerevisiae deletion strains, locus YER167W, strain BCK2, active compounds read low 0.999 | S. cerevisiae deletion strains, locus YFR010W, strain ubp6, active compounds read low 1.02 | S. cerevisiae deletion strains, locus YGL078C, strain dbp3, active compounds read low 0.982 | S. cerevisiae deletion strains, locus YGL086W, strain mad1, active compounds read low 0.98 | S. cerevisiae deletion strains, locus YGL167C, strain pmr1, active compounds read low 1.01 | S. cerevisiae deletion strains, locus YGL173C, strain kem1, active compounds read low 1.01 | S. cerevisiae deletion strains, locus YGL227W, strain vid30, active compounds read low 1.01 | S. cerevisiae deletion strains, locus YGL240W, strain doc1, active compounds read low 1.01 | S. cerevisiae deletion strains, locus YGL248W, strain PDE1, active compounds read low 0.971 | S. cerevisiae deletion strains, locus YGL253W, strain hxk2, active compounds read low 1.03 | S. cerevisiae deletion strains, locus YGR135W, strain pre9, active compounds read low 0.965 | S. cerevisiae deletion strains, locus YGR252W, strain gcn5, active compounds read low 0.96 | S. cerevisiae deletion strains, locus YHR013C, strain ard1, active compounds read low 1.05 | S. cerevisiae deletion strains, locus YHR027C, strain rpn1, active compounds read low 1.03 | S. cerevisiae deletion strains, locus YHR030C, strain SLT2, active compounds read low 0.993 | S. cerevisiae deletion strains, locus YHR079C, strain IRE1 (second series), active compounds read low 0.991 | S. cerevisiae deletion strains, locus YHR094C, strain hxt1, active compounds read low 0.984 | S. cerevisiae deletion strains, locus YHR129C, strain ARP1, active compounds read low 0.993 | S. cerevisiae deletion strains, locus YHR142W, strain chs7, active compounds read low 1.02 | S. cerevisiae deletion strains, locus YHR200W, strain rpn10, active compounds read low 0.985 | S. cerevisiae deletion strains, locus YIL066C, strain RNR3, active compounds read low 1.01 | S. cerevisiae deletion strains, locus YIL073C, strain SPO22, active compounds read low 0.994 | S. cerevisiae deletion strains, locus YIL125W, strain kgd1, active compounds read low 0.987 | S. cerevisiae deletion strains, locus YIR030C, strain dcg1, active compounds read low 0.983 | S. cerevisiae deletion strains, locus YJL092W, strain hpr5, active compounds read low 1.01 | S. cerevisiae deletion strains, locus YJL095W, strain BCK1 (second series), active compounds read low 1.01 | S. cerevisiae deletion strains, locus YJL095W, strain BCK1, active compounds read low 0.953 | S. cerevisiae deletion strains, locus YJL115W, strain asf1, active compounds read low 1.02 | S. cerevisiae deletion strains, locus YJL129C, strain trk1, active compounds read low 1.01 | S. cerevisiae deletion strains, locus YJL134W, strain LCB3, active compounds read low 0.992 | S. cerevisiae deletion strains, locus YJL154C, strain vps35, active compounds read low 1.01 | S. cerevisiae deletion strains, locus YJL164C, strain tpk1, active compounds read low 1.01 | S. cerevisiae deletion strains, locus YJL166W, strain qcr8, active compounds read low 1.01 | S. cerevisiae deletion strains, locus YJL168C, strain set2, active compounds read low 0.989 | S. cerevisiae deletion strains, locus YJL187C, strain SWE1 (second series), active compounds read low 0.979 | S. cerevisiae deletion strains, locus YJL187C, strain SWE1, active compounds read low 1.01 | S. cerevisiae deletion strains, locus YJR043C, strain POL32, active compounds read low 1.03 | S. cerevisiae deletion strains, locus YKL009W, strain mrt4, active compounds read low 0.969 | S. cerevisiae deletion strains, locus YKL068W, active compounds read low 0.978 | S. cerevisiae deletion strains, locus YKL085W, strain MDH1 (second series), active compounds read low 0.984 | S. cerevisiae deletion strains, locus YKL085W, strain MDH1, active compounds read low 0.984 | S. cerevisiae deletion strains, locus YKL160W, strain elf1, active compounds read low 1 | S. cerevisiae deletion strains, locus YKR001C, strain vps1, active compounds read low 0.965 | S. cerevisiae deletion strains, locus YKR026C, strain gcn3, active compounds read low 1.01 | S. cerevisiae deletion strains, locus YKR091W, strain srl3, active compounds read low 1.01 | S. cerevisiae deletion strains, locus YLL001W, strain dnm1, active compounds read low 1.01 | S. cerevisiae deletion strains, locus YLL026W, active compounds read low 1 | S. cerevisiae deletion strains, locus YLL041C, strain sdh2, active compounds read low 1 | S. cerevisiae deletion strains, locus YLR027C, strain aat2, active compounds read low 1 | S. cerevisiae deletion strains, locus YLR039C, strain RIC1, active compounds read low 0.957 | S. cerevisiae deletion strains, locus YLR058C, strain SHM2, active compounds read low 0.996 | S. cerevisiae deletion strains, locus YLR102C, strain apc9, active compounds read low 0.98 | S. cerevisiae deletion strains, locus YLR221C, strain rsa3, active compounds read low 1.03 | S. cerevisiae deletion strains, locus YLR258W, strain gsy2, active compounds read low 1.02 | S. cerevisiae deletion strains, locus YLR262C, strain YPT6 (second series), active compounds read low 0.99 | S. cerevisiae deletion strains, locus YLR268W, strain sec22, active compounds read low 0.978 | S. cerevisiae deletion strains, locus YLR320W, strain mms22, active compounds read low 1.02 | S. cerevisiae deletion strains, locus YLR330W, strain CHS5, active compounds read low 0.986 | S. cerevisiae deletion strains, locus YLR342W, strain FKS1 (second series), active compounds read low 0.949 | S. cerevisiae deletion strains, locus YLR342W, strain FKS1, active compounds read low 1.01 | S. cerevisiae deletion strains, locus YLR357W, strain rsc2, active compounds read low 1.01 | S. cerevisiae deletion strains, locus YLR370C, strain arc18, active compounds read low 1 | S. cerevisiae deletion strains, locus YLR371W, strain rom2, active compounds read low 1 | S. cerevisiae deletion strains, locus YLR384C, strain iki3, active compounds read low 1.01 | S. cerevisiae deletion strains, locus YLR418C, strain cdc73, active compounds read low 0.962 | S. cerevisiae deletion strains, locus YML016C, strain PPZ1, active compounds read low 0.987 | S. cerevisiae deletion strains, locus YML032C, strain rad52, active compounds read low 0.996 | S. cerevisiae deletion strains, locus YML120C, strain ndi1, active compounds read low 0.996 | S. cerevisiae deletion strains, locus YML124C, strain tub3, active compounds read low 0.98 | S. cerevisiae deletion strains, locus YMR058W, strain fet3, active compounds read low 1.02 | S. cerevisiae deletion strains, locus YMR078C, strain ctf18, active compounds read low 0.985 | S. cerevisiae deletion strains, locus YMR125W, strain sto1, active compounds read low 0.994 | S. cerevisiae deletion strains, locus YMR129W, active compounds read low 1.01 | S. cerevisiae deletion strains, locus YMR205C, strain PFK2, active compounds read low 1.01 | S. cerevisiae deletion strains, locus YMR223W, strain ubp8, active compounds read low 0.975 | S. cerevisiae deletion strains, locus YMR231W, strain pep5, active compounds read low 1.01 | S. cerevisiae deletion strains, locus YMR263W, strain SAP30, active compounds read low 0.99 | S. cerevisiae deletion strains, locus YMR307W, strain GAS1, active compounds read low 1.04 | S. cerevisiae deletion strains, locus YNL067W, strain RPL9B, active compounds read low 0.974 | S. cerevisiae deletion strains, locus YNL071W, strain lat1, active compounds read low 1 | S. cerevisiae deletion strains, locus YNL209W, strain ssb2, active compounds read low 1.01 | S. cerevisiae deletion strains, locus YNL233W, strain BNI4, active compounds read low 0.971 | S. cerevisiae deletion strains, locus YNL248C, strain rpa49, active compounds read low 1.06 | S. cerevisiae deletion strains, locus YNL250W, strain rad50, active compounds read low 0.994 | S. cerevisiae deletion strains, locus YNL271C, strain bni1, active compounds read low 0.986 | S. cerevisiae deletion strains, locus YNL298W, strain CLA4, active compounds read low 0.982 | S. cerevisiae deletion strains, locus YNL307C, strain MCK1, active compounds read low 0.98 | S. cerevisiae deletion strains, locus YNL322C, strain KRE1 (second series), active compounds read low 0.995 | S. cerevisiae deletion strains, locus YNR049C, strain mso1, active compounds read low 1.04 | S. cerevisiae deletion strains, locus YNR052C, strain pop2, active compounds read low 0.986 | S. cerevisiae deletion strains, locus YOL006C, strain TOP1, active compounds read low 0.969 | S. cerevisiae deletion strains, locus YOL012C, strain htz1 0.718 | S. cerevisiae deletion strains, locus YOL147C, strain pex11, active compounds read low 0.988 | S. cerevisiae deletion strains, locus YOR001W, strain rrp6, active compounds read low 1.02 | S. cerevisiae deletion strains, locus YOR061W, strain CKA2, active compounds read low 1 | S. cerevisiae deletion strains, locus YOR069W, strain VPS5, active compounds read low 0.991 | S. cerevisiae deletion strains, locus YOR070C, strain gyp1, active compounds read low 1.02 | S. cerevisiae deletion strains, locus YOR080W, strain dia2, active compounds read low 1.01 | S. cerevisiae deletion strains, locus YOR083W, strain WHI5, active compounds read low 1.01 | S. cerevisiae deletion strains, locus YOR106W, strain vam3, active compounds read low 1.02 | S. cerevisiae deletion strains, locus YOR136W, strain idh2, active compounds read low 0.988 | S. cerevisiae deletion strains, locus YOR144C, strain elg1, active compounds read low 0.985 | S. cerevisiae deletion strains, locus YOR184W, strain ser1, active compounds read low 0.952 | S. cerevisiae deletion strains, locus YOR265W, strain rbl2, active compounds read low 0.987 | S. cerevisiae deletion strains, locus YOR270C, strain vph1, active compounds read low 1.07 | S. cerevisiae deletion strains, locus YOR290C, strain snf2, active compounds read low 0.981 | S. cerevisiae deletion strains, locus YOR316C, strain cot1, active compounds read low 0.992 | S. cerevisiae deletion strains, locus YPL051W, strain arl3, active compounds read low 1.02 | S. cerevisiae deletion strains, locus YPL055C, strain LGE1, active compounds read low 1.02 | S. cerevisiae deletion strains, locus YPL078C, strain atp4, active compounds read low 0.996 | S. cerevisiae deletion strains, locus YPL106C, strain sse1, active compounds read low 1.04 | S. cerevisiae deletion strains, locus YPL240C, strain hsp82, active compounds read low 0.986 | S. cerevisiae deletion strains, locus YPR119W, strain clb2, active compounds read low 0.984 | S. cerevisiae deletion strains, locus YPR141C, strain kar3, active compounds read low 0.96 | S. cerevisiae deletion strains, locus YPR163C, strain tif3, active compounds read low 0.97 | S. cerevisiae deletion strains, locus YPR167C, strain met16, active compounds read low 0.981 | S. cerevisiae deletion strains, strain wtn01, active compounds read low 0.98 | S. cerevisiae strains, strain wild type, active compounds read low 1
